What all share (set-up): scale not given: direction of the effect not stated beside the values
Test [1] concerns the target Protein translocase subunit SecA (Escherichia coli (strain K12)) (UniProt P10408). Put plainly: Assay to Identify E. coli SecA ATPase Inhibitors. Type of test: functional. The settings on record: 30 µM.
Test [2] has as its target T1, Ubiquitin-activating enzyme e1, putative (Leishmania donovani (strain BPK282A1)) (UniProt E9BSI1).
T1 sequence (whole entry): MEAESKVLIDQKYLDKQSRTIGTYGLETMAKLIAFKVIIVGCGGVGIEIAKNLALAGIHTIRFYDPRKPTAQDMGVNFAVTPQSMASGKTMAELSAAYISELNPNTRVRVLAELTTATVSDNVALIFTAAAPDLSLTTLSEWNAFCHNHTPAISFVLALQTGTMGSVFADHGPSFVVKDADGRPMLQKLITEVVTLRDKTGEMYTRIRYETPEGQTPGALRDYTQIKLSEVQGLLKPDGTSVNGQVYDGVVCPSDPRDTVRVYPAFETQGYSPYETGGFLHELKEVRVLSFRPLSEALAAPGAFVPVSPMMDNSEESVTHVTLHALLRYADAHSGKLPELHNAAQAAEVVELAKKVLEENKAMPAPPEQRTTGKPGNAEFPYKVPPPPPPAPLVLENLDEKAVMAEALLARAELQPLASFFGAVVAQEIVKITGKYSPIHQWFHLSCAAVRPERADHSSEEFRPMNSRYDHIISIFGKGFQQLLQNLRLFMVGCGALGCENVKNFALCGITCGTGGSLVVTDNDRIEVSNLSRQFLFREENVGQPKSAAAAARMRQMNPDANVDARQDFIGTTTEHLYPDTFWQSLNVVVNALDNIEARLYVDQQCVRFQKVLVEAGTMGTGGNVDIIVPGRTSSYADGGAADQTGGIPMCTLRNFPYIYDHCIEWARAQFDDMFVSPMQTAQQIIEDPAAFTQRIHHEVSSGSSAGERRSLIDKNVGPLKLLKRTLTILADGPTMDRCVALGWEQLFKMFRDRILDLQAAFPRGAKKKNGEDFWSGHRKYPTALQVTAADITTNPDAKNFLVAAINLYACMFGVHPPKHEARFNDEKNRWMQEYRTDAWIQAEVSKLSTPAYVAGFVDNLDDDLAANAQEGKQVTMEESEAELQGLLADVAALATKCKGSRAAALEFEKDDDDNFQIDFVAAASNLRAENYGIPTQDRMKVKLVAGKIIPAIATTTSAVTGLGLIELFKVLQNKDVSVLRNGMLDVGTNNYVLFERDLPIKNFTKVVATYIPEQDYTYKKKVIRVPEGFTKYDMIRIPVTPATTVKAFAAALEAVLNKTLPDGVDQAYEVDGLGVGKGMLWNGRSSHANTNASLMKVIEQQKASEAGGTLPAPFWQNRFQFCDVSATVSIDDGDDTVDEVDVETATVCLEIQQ
Put plainly: Leishmania donovani Ubiquitin Activating Enzyme (LdE1). Particulars: 30 µM. Type of test: functional.

Test [3] addresses AMP-activated protein kinase, AMPK (Homo sapiens) (UniProt P54646+O43741+P54619+Q9UGJ0+Q9Y478+Q13131+Q9UGI9). The experiment in a line: AMP-dependent Kinase enzyme assay. An in vitro enzyme assay that detects ADP turnover that is directly proportional to AMPK activity. This uses naive AMPK that is activated during the assay with MK-8722. Type of test: functional. The settings on record: 30 µM.

In test [4] the target is Sialic acid-binding Ig-like lectin 9 (Homo sapiens) (UniProt Q9Y336). Put plainly: Hs-Siglec9 ALPHAscreen SOP 20170721. The settings on record: 10 µM. (Alpha assays give light when donor and acceptor beads are brought close together.)
Another test concerns Trypanosoma cruzi. The experiment in a line: Trypanosoma cruzi phosphomannomutase and mannose-1-phosphate guanylyltransferase assay. Type of test: functional. Particulars: 10 µM.
The target of test [5] is T2, Arginase-2, mitochondrial (Homo sapiens) (UniProt P78540).
T2 sequence (whole entry): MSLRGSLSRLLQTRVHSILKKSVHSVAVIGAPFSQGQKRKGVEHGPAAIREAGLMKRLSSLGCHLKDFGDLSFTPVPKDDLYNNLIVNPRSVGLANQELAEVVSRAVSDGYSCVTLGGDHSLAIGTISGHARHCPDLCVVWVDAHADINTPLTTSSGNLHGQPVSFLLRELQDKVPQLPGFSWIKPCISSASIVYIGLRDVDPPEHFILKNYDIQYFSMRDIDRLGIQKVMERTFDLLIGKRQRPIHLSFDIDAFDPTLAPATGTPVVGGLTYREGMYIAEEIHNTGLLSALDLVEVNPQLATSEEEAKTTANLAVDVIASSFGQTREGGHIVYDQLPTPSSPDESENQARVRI
Put plainly: in vitro enzyme assay to detect the production of urea directly proportional to the activity of Arginase II. Also: in the data most compounds retested in dose-response had high values. In kind it is functional. Particulars: 33.3 µM.

Test [6] addresses T3, Proteasome subunit beta (Trypanosoma cruzi) (UniProt O96673).
T3 sequence (whole entry): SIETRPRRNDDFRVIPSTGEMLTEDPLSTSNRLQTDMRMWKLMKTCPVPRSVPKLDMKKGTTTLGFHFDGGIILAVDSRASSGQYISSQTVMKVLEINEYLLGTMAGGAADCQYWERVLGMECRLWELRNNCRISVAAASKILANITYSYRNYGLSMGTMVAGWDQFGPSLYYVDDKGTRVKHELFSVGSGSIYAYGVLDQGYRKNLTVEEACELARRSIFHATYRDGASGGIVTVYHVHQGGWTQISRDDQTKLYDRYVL
Put plainly: Trypanosoma cruzi proteasome chymotrypsin-like activity (TcProtChymo) assay. Also: in the data most compounds retested in dose-response had high values. The settings on record: 9.37 µM. In kind it is functional.

For a further test, the species on record is Homo sapiens. The experiment in a line: To identify inhibition of the IFN signalling (Jak-Stat) pathway via expression of an eGFP reporter gene under the control of an IFN-stimulated response element (ISRE) containing MxA promoter. Type of test: functional. The settings on record: 30 µM.
For test [7], the target named is T4, Tyrosyl-tRNA synthetase, putative (Trypanosoma cruzi (strain CL Brener)) (UniProt Q4DSP6).
T4 sequence (whole entry): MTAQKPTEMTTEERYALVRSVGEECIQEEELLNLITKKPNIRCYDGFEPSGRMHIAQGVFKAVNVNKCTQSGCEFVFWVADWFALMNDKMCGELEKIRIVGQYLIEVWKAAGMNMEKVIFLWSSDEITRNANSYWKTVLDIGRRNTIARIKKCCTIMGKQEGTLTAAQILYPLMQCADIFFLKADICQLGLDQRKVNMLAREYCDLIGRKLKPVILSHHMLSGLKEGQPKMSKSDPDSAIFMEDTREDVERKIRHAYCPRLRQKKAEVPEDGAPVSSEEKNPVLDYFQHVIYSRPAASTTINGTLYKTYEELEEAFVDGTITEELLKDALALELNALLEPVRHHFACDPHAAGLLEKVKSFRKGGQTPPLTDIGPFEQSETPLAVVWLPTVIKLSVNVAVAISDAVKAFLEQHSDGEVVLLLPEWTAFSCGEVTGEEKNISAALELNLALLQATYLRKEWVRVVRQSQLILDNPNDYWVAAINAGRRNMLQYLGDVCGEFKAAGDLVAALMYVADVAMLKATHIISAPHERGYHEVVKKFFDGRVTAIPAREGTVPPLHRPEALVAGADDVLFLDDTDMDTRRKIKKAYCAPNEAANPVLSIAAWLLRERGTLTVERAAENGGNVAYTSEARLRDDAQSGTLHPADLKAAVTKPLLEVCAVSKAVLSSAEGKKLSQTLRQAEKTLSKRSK
Put plainly: Trypanosoma cruzi tyrosyl tRNA synthetase (TcYRS) _High Tyrosine SOP. Also: in the data most compounds retested in dose-response had high values. In kind it is functional. The settings on record: 30 µM.

The target in test [8] is T4, Tyrosyl-tRNA synthetase, putative (Trypanosoma cruzi (strain CL Brener)). Put plainly: Trypanosoma cruzi tyrosyl tRNA synthetase (TcYRS) SOP. In kind it is functional. Particulars: 30 µM.
The target of test [9] is Chromo domain-containing protein 1 (Saccharomyces cerevisiae (strain ATCC 204508 / S288c) (Baker's yeast)) (UniProt P32657). The experiment in a line: ScCHD-1 Enzyme Inhibition Assay. Also: in the data most compounds retested in dose-response had high values. Type of test: functional. The settings on record: 30 µM.

SMILES strings stand for the structures. For some assays here: Measured potencies and affinities stand elsewhere.

For 10 molecules, Percent Effect results are on record in ChEMBL document CHEMBL3988442, “University of Dundee, Small-Polar-MMV Screening Library” (2021).

Sialic acid-binding Ig-like lectin 9 (Homo sapiens), sequence (Q9Y336 whole entry): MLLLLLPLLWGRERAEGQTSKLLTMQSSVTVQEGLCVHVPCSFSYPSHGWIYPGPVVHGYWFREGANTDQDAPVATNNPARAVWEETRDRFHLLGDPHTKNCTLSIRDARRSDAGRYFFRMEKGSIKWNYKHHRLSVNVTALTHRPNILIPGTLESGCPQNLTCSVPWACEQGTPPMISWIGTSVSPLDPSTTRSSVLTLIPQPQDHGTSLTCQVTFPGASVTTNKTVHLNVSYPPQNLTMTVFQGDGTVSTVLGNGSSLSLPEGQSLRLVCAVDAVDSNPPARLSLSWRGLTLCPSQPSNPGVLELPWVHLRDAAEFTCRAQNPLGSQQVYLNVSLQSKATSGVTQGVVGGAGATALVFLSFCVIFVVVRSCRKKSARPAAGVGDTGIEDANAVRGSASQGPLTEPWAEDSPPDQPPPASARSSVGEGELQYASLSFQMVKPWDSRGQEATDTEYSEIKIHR
Protein translocase subunit SecA (Escherichia coli (strain K12)), sequence (P10408 whole entry): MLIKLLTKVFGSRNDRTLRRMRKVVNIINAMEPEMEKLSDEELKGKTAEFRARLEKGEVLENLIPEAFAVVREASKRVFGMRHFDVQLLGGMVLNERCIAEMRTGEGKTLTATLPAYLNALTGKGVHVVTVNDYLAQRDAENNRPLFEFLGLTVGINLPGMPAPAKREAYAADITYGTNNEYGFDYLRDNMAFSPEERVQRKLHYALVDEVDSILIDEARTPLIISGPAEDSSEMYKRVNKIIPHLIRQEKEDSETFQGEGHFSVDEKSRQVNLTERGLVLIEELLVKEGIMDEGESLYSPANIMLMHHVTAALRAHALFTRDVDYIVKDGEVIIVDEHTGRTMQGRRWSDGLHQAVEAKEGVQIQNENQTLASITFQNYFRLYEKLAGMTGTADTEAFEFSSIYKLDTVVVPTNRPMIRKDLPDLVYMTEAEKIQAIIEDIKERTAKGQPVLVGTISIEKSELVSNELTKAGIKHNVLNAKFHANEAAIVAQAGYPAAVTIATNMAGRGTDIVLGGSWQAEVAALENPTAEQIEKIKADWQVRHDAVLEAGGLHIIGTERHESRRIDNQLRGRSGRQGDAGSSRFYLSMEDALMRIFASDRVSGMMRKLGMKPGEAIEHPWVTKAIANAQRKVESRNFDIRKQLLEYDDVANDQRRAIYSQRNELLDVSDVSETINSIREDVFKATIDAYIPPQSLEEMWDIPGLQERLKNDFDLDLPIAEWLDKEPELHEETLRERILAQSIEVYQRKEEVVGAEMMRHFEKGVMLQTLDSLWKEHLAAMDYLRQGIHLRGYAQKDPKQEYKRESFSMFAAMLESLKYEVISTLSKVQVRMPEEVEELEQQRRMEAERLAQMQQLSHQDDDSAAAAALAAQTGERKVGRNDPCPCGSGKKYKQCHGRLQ
Chromo domain-containing protein 1 (Saccharomyces cerevisiae (strain ATCC 204508 / S288c) (Baker's yeast)), sequence (P32657 whole entry, the tested form may be a part): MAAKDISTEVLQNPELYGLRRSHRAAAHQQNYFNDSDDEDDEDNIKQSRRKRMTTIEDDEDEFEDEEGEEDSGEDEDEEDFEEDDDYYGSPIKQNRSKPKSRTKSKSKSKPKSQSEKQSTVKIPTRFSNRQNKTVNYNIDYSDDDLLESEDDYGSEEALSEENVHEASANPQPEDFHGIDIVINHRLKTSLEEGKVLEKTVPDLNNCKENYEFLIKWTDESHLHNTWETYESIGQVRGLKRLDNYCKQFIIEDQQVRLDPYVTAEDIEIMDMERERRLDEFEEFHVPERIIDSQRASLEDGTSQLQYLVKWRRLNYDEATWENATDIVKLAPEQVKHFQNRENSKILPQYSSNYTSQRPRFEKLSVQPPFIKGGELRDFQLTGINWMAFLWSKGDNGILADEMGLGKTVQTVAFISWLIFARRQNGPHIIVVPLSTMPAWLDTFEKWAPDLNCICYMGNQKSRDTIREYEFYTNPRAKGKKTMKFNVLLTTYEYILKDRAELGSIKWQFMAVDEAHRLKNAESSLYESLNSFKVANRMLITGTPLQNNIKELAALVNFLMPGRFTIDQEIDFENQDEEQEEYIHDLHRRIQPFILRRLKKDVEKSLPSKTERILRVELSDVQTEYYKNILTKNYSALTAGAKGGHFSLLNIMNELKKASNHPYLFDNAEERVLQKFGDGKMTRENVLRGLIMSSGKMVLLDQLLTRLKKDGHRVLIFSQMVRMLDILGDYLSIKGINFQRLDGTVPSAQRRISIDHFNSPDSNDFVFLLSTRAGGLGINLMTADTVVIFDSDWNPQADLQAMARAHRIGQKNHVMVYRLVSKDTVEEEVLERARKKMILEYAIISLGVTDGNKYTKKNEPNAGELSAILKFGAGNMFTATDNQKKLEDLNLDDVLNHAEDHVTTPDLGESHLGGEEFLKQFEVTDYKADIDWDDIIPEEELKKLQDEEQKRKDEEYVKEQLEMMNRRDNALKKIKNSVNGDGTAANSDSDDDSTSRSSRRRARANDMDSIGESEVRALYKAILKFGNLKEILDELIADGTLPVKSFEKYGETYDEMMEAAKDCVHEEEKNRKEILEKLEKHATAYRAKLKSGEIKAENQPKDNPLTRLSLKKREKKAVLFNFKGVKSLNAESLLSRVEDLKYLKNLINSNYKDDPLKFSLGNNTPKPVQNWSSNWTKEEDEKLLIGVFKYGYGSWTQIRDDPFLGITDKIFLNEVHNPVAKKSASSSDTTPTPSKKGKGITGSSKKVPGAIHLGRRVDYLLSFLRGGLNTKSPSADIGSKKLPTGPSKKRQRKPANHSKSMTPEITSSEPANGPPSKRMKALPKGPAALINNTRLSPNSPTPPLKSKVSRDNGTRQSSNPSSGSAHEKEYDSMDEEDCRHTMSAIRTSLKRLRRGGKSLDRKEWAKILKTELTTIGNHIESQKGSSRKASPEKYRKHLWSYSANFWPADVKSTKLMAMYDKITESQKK

Consider `CC(C)(C)CC(=O)N1CC[C@@H]2[C@H](CC1)N(S(C)(=O)=O)CCS2(=O)=O`, for which the Percent Effect in test [1] was -2.22%; in [2], 16.2%; in [3], -9.04%; in test [4] it was 3.69%; in the test on Trypanosoma cruzi it was 5.27%; in [5], 15%. The Percent Effect in test [6] is 9.89%; in the test filed under Homo sapiens, 8.9%; in test [7], 8.91%; in test [8], 20.7%; in test [9] it was -8.05%.
Turning to `Cc1nccc(C2CN(Cc3cc[nH]n3)CCO2)n1` (stereo not given), the Percent Effect in test [1] is -1.51%; in [2] it was 1.35%; in test [3], 9.42%; in [4], 3.04%; in the test with Trypanosoma cruzi it was -1.98%; in test [5] it was -1.16%. Also, the Percent Effect is 4.84% in [6]; -10.9% in the test filed under Homo sapiens; 0% in test [7]; 3.9% in test [8]; -12.4% in test [9].
Turning to `COc1ccc(CN2CCCC2Cn2nc(C)nc2C)cc1F` (stereo not given), the Percent Effect is -3.83% in test [1]; 6.33% in test [2]; 4.88% in test [3]; 0.831% in test [4]; -0.718% with Trypanosoma cruzi; 2.8% in test [5]. The Percent Effect in test [6] was 8.58%; in the test filed under Homo sapiens it was 3.7%; in [7], 5.21%; in [8] it was 7.59%; in test [9], -16.6%.
As to `O=C(c1cccs1)N1CCC(n2nc(-c3ccco3)ccc2=O)CC1`, the Percent Effect in test [1] is -6.35%; in test [2], 12.2%; in test [3], 7.9%; in test [4], 14%; in the test with Trypanosoma cruzi, -1.19%; in test [5], -5.8%. For the same molecule, the Percent Effect in [6] is 12.9%; in the test filed under Homo sapiens it was 0.605%; in test [7] it was 9.68%; in test [8] it was 16.9%; in test [9], -26.4%.
In the case of `Cc1nnc2n1CCN(CCC(=O)Nc1sccc1C#N)C2`, the Percent Effect in [1] is -2.38%; in test [2], 13.2%; in test [3], -4.92%; in test [4], 7.34%; in the test on Trypanosoma cruzi, 0.84%; in test [5], -0.719%. In addition, the Percent Effect is 10.4% in [6]; 9.54% in the test listed under Homo sapiens; 6.4% in test [7]; 18.5% in [8]; -2.88% in test [9].
Consider `Cc1cc(C)n(CC2CN(Cc3nnsc3Cl)CCO2)n1` (stereo not given), for which the Percent Effect in test [1] was -1.37%; in test [2], 21.1%; in [3], 3.21%; in [4], 2.78%; in the test on Trypanosoma cruzi it was -2.82%; in test [5], -4.21%. The Percent Effect was 14.7% in test [6]; -18.7% in the test filed under Homo sapiens; 4.41% in test [7]; 17.1% in [8]; -7.75% in test [9].
Consider `COc1cc2ncn(CC(=O)NCCCN(C)C)c(=O)c2cc1OC`, for which the Percent Effect in test [1] is -1.85%; in test [2], 1.33%; in test [3], -1.58%; in test [4], 0.564%; with Trypanosoma cruzi it was -8.84%; in test [5], -3.35%. In addition, the Percent Effect is 7.76% in [6]; -4.68% in the test listed under Homo sapiens; 4.23% in test [7]; -53.9% in test [8]; -7.79% in test [9].
For `Cc1n[nH]c(C2CN(C(=O)c3cc(C4CC4)[nH]n3)CCO2)n1` (stereo not given), the Percent Effect is -3.77% in test [1]; 13% in test [2]; 3.73% in test [3]; 15.3% in test [4]; -0.0979% in the test with Trypanosoma cruzi; 0.632% in test [5]. In addition, the Percent Effect was 9.78% in [6]; -11% in the test listed under Homo sapiens; 5.71% in test [7]; 11.8% in test [8]; -11.2% in test [9].
With `COc1ncccc1NC(=O)C1CC(=O)N(Cc2ccccn2)C1` (stereo not given), the Percent Effect in test [1] is -1.71%; in [2], 10.5%; in test [3] it was 4.85%; in [4] it was -1.28%; in the test with Trypanosoma cruzi it was -4.97%; in test [5] it was -2.37%. Besides, the Percent Effect in test [6] was 22.3%; in the test listed under Homo sapiens, -2.21%; in test [7] it was 4.25%; in [8], 13%; in [9], -2.98%.
As to `Cc1cnn(CC2CN(Cc3nc(N)c4ccccc4n3)CCO2)c1` (stereo not given), the Percent Effect in [1] was -2.67%; in test [2], 13%; in test [3], -1.66%; in test [4], -10%; in the test with Trypanosoma cruzi it was -5.78%; in [5] it was -1.47%. Moreover, the Percent Effect in test [6] is 19.3%; in the test listed under Homo sapiens, 10.5%; in test [7], 4.76%; in [8], 11.8%; in [9] it was -20.4%.
